# Results taken from article PMC7862700, “An all-to-all approach to the identification of sequence-specific readers for epigenetic DNA modifications on cytosine”.
# Legend:
# Test in all cases: DAPPL (digital affinity profiling via proximity ligation, sequencing); 10 mM Tris-HCl pH 7.5, 50 mM NaCl, 1 mM DTT, 4% glycerol, room temperature, 30 min; GST-TFs on glutathione beads, 16-mer random dsDNA library, 0.1% formaldehyde crosslink after washing; high values mean tight binding
# FLI1 = target: T1, FLI1 (Homo sapiens, UniProt Q01543 1-452); settings: protein: recombinant; tags: N-terminal GST; dsDNA, one strand shown
# T1 sequence: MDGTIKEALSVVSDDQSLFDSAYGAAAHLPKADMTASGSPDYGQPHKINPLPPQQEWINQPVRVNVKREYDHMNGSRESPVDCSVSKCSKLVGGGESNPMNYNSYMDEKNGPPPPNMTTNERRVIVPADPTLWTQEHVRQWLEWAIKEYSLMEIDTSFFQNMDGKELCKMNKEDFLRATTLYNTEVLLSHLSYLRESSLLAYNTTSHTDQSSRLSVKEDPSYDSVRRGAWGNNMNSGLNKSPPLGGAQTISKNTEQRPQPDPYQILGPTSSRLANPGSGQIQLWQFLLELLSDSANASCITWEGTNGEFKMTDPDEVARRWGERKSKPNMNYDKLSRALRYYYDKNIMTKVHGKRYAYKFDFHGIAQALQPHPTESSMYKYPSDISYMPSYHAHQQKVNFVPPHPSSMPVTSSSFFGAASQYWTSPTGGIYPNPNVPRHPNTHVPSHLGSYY
# Outline: (§1)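 After expression in yeast as GST fusions, human transcription factors were bound to glutathione beads, DNA-barcoded and mixed with a tag-only sample. The pools were incubated with 200 nmole of a 16-mer random double-stranded DNA library in Tris/NaCl/DTT/glycerol buffer (30 min, room temperature), washed and crosslinked with 0.1% formaldehyde. Proximity ligation with BsaI/T4 ligase ran for 1 h at 37 °C, before PCR amplification and sequencing on an Illumina NextSeq500. Binding signal is a hexamer's read frequency for a factor divided by its frequency for the tag-only sample.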
# ELK1 = target: T2, ELK1 (Homo sapiens, UniProt P19419 1-428); settings: protein: recombinant; tags: N-terminal GST; dsDNA, one strand shown
# T2 sequence: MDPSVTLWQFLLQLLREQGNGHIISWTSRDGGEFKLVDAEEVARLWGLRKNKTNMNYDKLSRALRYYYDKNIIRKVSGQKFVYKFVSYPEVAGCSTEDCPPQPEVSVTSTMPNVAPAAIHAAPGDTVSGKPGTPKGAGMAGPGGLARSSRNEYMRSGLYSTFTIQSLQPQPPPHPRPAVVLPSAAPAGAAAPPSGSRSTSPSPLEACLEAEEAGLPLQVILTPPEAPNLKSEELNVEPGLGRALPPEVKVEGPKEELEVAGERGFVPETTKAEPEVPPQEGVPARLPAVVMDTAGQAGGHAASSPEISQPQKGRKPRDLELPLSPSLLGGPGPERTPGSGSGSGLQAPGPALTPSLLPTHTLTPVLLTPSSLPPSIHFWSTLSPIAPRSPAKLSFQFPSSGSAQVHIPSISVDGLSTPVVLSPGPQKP
# Outline: as §1
# GABPA = target: T3, GABPA (Homo sapiens, UniProt Q06546 1-454); settings: protein: recombinant; tags: N-terminal GST; dsDNA, one strand shown
# T3 sequence: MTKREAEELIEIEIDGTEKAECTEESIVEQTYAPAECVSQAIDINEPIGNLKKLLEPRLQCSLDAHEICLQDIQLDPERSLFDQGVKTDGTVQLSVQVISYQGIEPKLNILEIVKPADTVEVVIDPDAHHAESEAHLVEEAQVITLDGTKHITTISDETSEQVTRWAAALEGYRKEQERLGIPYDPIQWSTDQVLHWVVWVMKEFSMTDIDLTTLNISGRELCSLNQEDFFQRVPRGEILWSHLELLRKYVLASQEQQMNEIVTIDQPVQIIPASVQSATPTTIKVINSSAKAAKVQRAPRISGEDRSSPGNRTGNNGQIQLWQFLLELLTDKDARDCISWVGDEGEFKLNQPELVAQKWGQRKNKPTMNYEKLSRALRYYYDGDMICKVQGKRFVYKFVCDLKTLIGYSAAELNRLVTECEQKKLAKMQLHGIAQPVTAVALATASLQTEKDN
# Outline: as §1
# ERG = target: T4, ERG (Homo sapiens, UniProt P11308 1-479); settings: protein: recombinant; tags: N-terminal GST; dsDNA, one strand shown
# T4 sequence: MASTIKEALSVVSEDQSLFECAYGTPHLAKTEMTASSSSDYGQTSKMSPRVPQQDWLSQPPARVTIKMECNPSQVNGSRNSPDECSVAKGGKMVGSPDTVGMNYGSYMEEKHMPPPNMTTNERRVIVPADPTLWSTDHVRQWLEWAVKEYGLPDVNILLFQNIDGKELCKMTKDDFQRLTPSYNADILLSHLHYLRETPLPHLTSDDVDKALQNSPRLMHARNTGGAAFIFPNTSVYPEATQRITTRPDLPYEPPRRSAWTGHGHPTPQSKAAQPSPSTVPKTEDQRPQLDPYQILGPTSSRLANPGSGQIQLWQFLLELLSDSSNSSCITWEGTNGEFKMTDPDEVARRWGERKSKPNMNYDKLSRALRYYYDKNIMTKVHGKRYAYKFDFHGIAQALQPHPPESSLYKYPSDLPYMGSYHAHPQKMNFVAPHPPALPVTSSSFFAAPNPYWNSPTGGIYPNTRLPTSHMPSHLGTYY
# Outline: as §1
# ELF1 = ELF1 (Homo sapiens, UniProt P32519 1-619); settings: protein: recombinant; tags: N-terminal GST; dsDNA, one strand shown
# ELF1, sequence (P32519 whole entry): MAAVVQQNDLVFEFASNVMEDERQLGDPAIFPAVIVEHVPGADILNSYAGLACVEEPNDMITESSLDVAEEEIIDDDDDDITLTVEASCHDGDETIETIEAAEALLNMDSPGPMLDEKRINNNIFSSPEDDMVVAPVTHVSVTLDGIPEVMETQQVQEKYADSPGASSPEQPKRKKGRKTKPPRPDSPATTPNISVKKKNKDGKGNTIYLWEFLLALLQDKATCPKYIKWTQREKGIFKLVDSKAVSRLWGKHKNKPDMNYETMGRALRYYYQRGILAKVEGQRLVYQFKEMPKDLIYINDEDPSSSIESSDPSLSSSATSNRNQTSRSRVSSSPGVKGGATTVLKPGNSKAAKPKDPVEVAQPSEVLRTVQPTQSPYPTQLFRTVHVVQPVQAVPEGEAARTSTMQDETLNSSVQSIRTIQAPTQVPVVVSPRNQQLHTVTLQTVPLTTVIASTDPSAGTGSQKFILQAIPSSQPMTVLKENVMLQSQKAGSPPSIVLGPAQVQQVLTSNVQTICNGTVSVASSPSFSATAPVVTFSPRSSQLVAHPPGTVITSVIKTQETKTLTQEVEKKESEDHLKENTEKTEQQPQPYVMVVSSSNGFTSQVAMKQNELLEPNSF
# Outline: as §1
# EHF = target: T5, EHF (Homo sapiens, UniProt Q9NZC4 1-300); settings: protein: recombinant; tags: N-terminal GST; dsDNA, one strand shown
# T5 sequence: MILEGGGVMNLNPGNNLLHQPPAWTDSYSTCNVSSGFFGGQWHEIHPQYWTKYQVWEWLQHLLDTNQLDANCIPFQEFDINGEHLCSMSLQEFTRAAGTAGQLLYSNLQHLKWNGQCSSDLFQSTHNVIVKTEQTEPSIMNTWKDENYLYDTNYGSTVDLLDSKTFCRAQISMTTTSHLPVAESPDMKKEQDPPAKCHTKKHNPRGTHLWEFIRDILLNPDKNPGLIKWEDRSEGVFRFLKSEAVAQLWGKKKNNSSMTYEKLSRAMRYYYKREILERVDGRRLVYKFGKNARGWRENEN
# Outline: as §1
# SPI1 = SPI1 (Homo sapiens, UniProt P17947 1-270); settings: protein: recombinant; tags: N-terminal GST; dsDNA, one strand shown
# Outline: as §1
# SPIB = SPIB (Homo sapiens, UniProt Q01892 1-262); settings: protein: recombinant; tags: N-terminal GST; dsDNA, one strand shown
# SPIB, sequence (Q01892 whole entry): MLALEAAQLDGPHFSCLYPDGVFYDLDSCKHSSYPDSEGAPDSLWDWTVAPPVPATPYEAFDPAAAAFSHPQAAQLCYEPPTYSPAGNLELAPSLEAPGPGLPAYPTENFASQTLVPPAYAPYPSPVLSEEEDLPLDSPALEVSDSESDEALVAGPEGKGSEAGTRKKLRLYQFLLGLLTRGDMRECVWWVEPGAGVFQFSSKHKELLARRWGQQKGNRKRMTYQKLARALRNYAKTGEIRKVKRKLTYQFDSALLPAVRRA
# Outline: as §1
# ELK3 = target: T6, ELK3 (Homo sapiens, UniProt P41970 1-407); settings: protein: recombinant; tags: N-terminal GST; dsDNA, one strand shown
# T6 sequence: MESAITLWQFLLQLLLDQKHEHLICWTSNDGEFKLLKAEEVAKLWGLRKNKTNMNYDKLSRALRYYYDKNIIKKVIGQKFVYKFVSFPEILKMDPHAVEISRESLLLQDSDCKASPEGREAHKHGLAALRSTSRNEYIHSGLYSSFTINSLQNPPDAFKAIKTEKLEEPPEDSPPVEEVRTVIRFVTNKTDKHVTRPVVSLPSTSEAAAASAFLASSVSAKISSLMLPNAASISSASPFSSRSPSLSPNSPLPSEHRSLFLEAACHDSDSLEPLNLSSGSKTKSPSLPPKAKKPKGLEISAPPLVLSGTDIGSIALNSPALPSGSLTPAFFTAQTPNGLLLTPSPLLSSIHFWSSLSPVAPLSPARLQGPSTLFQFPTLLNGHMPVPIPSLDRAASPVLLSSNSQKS
# Outline: as §1
# FEV = target: T7, FEV (Homo sapiens, UniProt Q99581 1-238); settings: protein: recombinant; tags: N-terminal GST; dsDNA, one strand shown
# T7 sequence: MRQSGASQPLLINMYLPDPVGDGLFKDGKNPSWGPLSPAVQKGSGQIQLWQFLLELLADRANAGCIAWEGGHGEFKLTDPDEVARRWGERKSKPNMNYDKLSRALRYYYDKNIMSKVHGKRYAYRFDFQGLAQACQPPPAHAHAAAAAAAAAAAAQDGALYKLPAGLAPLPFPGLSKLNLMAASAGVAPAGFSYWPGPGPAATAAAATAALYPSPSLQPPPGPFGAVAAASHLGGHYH
# Outline: as §1
# ETV5 = ETV5 (Homo sapiens, UniProt P41161 1-510); settings: protein: recombinant; tags: N-terminal GST; dsDNA, one strand shown
# ETV5, sequence (P41161 whole entry): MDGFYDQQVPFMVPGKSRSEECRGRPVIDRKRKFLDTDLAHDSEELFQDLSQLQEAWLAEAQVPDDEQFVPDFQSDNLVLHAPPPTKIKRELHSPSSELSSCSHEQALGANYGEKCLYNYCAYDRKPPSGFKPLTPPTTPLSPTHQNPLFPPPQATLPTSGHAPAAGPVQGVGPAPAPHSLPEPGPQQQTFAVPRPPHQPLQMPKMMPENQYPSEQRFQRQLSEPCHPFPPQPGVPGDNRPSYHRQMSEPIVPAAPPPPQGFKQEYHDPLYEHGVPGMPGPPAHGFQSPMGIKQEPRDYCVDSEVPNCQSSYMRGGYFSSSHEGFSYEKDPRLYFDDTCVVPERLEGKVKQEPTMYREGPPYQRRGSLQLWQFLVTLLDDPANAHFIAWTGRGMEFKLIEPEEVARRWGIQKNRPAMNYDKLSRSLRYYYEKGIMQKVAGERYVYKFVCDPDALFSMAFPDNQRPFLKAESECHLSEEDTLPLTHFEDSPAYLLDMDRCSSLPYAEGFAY
# Outline: as §1
# HSF1 = HSF1 (Homo sapiens, UniProt Q00613 1-529); settings: protein: recombinant; tags: N-terminal GST; chain copies: 3; dsDNA, one strand shown
# HSF1, sequence (Q00613 whole entry): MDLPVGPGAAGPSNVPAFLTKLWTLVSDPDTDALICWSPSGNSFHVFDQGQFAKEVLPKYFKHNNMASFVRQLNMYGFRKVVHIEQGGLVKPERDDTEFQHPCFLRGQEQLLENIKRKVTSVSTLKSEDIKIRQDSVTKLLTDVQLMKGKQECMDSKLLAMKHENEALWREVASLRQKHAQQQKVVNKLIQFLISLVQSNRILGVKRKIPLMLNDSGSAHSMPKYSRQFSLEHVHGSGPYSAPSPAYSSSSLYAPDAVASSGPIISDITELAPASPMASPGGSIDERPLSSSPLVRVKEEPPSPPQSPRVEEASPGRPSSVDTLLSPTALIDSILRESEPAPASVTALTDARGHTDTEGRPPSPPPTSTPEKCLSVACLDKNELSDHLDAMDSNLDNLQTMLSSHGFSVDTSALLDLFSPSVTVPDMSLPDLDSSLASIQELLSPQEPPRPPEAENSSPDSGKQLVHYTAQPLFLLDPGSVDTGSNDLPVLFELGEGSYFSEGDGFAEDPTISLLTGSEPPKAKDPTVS
# Outline: as §1
# SPIC = target: T8, SPIC (Homo sapiens, UniProt Q8N5J4 1-248); settings: protein: recombinant; tags: N-terminal GST; dsDNA, one strand shown
# T8 sequence: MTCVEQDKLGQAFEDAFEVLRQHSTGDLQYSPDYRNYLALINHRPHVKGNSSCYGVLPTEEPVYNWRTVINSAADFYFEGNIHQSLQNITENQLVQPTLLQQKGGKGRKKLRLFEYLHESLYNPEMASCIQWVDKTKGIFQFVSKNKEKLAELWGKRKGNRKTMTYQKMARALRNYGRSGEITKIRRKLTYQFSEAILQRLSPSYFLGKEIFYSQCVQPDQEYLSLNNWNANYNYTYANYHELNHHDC
# Outline: as §1
# ELF4 = ELF4 (Homo sapiens, UniProt Q99607 1-663); settings: protein: recombinant; tags: N-terminal GST; dsDNA, one strand shown
# ELF4, sequence (Q99607 whole entry): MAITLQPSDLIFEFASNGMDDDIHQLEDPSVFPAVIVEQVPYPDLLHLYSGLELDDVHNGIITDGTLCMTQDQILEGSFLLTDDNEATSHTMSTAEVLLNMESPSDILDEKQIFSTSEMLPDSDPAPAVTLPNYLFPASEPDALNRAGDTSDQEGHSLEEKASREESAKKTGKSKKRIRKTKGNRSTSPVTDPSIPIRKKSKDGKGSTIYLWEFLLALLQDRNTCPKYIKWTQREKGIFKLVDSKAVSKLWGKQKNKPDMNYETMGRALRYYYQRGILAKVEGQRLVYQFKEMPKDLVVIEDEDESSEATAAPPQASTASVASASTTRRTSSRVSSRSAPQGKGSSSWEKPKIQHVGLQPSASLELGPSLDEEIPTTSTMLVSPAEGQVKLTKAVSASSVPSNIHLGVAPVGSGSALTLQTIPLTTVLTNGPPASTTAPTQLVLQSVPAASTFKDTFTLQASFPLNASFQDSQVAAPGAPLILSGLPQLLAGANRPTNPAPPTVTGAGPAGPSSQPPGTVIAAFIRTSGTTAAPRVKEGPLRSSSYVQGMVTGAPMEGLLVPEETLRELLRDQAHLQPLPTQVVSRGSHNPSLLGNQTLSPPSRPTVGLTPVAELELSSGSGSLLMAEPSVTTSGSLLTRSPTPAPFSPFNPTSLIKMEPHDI
# Outline: as §1
# ELK4 = target: T9, ELK4 (Homo sapiens, UniProt P28324-2 1-405); settings: protein: recombinant; tags: N-terminal GST; dsDNA, one strand shown
# T9 sequence: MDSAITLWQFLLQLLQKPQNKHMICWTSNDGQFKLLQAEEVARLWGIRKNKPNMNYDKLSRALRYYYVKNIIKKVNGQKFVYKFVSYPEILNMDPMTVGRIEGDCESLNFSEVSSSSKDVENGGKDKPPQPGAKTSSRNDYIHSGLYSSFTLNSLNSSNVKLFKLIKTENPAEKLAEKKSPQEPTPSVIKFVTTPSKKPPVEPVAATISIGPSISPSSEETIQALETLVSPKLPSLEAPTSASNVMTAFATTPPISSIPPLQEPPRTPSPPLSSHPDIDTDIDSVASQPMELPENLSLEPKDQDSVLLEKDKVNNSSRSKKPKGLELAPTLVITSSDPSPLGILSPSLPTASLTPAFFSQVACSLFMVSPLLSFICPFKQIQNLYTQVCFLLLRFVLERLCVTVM
# Outline: as §1
# ETV2 = target: T10, ETV2 (Homo sapiens, UniProt O00321 1-342); settings: protein: recombinant; tags: N-terminal GST; dsDNA, one strand shown
# T10 sequence: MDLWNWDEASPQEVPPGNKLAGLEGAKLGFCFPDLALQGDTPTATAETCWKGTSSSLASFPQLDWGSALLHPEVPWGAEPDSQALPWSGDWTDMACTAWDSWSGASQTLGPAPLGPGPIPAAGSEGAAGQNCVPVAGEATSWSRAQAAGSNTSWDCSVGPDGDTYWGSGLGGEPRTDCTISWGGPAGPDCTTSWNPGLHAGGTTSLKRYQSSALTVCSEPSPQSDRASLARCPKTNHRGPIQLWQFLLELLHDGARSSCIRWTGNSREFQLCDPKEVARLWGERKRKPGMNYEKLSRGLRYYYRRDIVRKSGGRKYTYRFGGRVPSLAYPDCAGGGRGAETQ
# Outline: as §1
# ELF3 = target: T11, ELF3 (Homo sapiens, UniProt P78545 1-371); settings: protein: recombinant; tags: N-terminal GST; dsDNA, one strand shown
# T11 sequence: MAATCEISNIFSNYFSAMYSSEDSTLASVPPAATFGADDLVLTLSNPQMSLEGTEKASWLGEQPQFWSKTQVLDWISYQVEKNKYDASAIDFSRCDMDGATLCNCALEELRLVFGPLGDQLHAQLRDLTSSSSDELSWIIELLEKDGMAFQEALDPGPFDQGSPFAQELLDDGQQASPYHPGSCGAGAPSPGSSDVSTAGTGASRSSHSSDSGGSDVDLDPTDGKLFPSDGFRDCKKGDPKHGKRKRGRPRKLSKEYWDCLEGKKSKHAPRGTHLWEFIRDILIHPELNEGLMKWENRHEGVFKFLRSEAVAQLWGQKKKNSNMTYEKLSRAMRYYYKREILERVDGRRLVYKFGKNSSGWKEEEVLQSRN
# Outline: as §1
# CRX = CRX (Homo sapiens, UniProt O43186 1-299); settings: protein: recombinant; tags: N-terminal GST; dsDNA, one strand shown
# CRX, sequence (O43186 whole entry): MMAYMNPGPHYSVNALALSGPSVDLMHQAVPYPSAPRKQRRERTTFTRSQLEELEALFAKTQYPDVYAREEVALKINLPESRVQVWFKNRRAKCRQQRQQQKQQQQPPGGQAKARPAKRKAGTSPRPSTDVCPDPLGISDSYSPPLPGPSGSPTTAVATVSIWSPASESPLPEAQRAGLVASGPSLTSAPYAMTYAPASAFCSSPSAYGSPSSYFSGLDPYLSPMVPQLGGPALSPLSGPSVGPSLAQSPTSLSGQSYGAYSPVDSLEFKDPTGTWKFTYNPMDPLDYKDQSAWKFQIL
# Outline: as §1
# ETV1 = ETV1 (Homo sapiens, UniProt P50549 1-477); settings: protein: recombinant; tags: N-terminal GST; dsDNA, one strand shown
# ETV1, sequence (P50549 whole entry): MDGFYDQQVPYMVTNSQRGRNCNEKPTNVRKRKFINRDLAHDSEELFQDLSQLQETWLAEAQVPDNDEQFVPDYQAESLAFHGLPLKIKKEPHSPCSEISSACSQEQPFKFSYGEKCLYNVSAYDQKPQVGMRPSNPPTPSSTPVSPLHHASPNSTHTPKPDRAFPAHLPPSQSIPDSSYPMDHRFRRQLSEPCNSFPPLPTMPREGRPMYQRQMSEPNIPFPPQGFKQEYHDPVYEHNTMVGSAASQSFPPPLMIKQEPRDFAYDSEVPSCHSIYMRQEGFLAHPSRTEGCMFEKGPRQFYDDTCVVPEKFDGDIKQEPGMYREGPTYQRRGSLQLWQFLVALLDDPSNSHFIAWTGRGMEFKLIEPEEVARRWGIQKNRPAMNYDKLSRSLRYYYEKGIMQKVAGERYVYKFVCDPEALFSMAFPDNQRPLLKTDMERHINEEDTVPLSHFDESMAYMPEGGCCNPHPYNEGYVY
# Outline: as §1
sequence,measurement,setting,value
TTGCAT,binding signal,FLI1,"1.5 fold enrichment (6-mer frequency, TF over GST control)"
same,binding signal,ELK1,"1.43 fold enrichment (6-mer frequency, TF over GST control)"
same,binding signal,GABPA,"1.52 fold enrichment (6-mer frequency, TF over GST control)"
same,binding signal,ERG,"1.37 fold enrichment (6-mer frequency, TF over GST control)"
same,binding signal,ELF1,"1.39 fold enrichment (6-mer frequency, TF over GST control)"
same,binding signal,EHF,"1.4 fold enrichment (6-mer frequency, TF over GST control)"
same,binding signal,SPI1,"1.44 fold enrichment (6-mer frequency, TF over GST control)"
same,binding signal,SPIB,"1.38 fold enrichment (6-mer frequency, TF over GST control)"
same,binding signal,ELK3,"1.42 fold enrichment (6-mer frequency, TF over GST control)"
same,binding signal,FEV,"1.35 fold enrichment (6-mer frequency, TF over GST control)"
same,binding signal,ETV5,"1.39 fold enrichment (6-mer frequency, TF over GST control)"
same,binding signal,HSF1,"1.3 fold enrichment (6-mer frequency, TF over GST control)"
same,binding signal,SPIC,"1.59 fold enrichment (6-mer frequency, TF over GST control)"
same,binding signal,ELF4,"1.4 fold enrichment (6-mer frequency, TF over GST control)"
same,binding signal,ELK4,"1.31 fold enrichment (6-mer frequency, TF over GST control)"
same,binding signal,ETV2,"1.53 fold enrichment (6-mer frequency, TF over GST control)"
same,binding signal,ELF3,"1.38 fold enrichment (6-mer frequency, TF over GST control)"
same,binding signal,CRX,"1.33 fold enrichment (6-mer frequency, TF over GST control)"
same,binding signal,ETV1,"1.5 fold enrichment (6-mer frequency, TF over GST control)"
